Experimental data as given in PubChem BioAssay AID1159580 (chemical genetic matrix, 2015).
Values joined by “and” are separate entries in the source; they are usually repeats but may differ in a detail not shown here. Equal values may be shown once. Hit rate of the full screen: of about 5,500 compounds, about 2,000 (36%) were called active. Roughly 18% stayed inconclusive and do not appear here. No stated cut-off is given here; in the data, active means normalized growth mostly below about 0.91 (no sharp cut-off); inconclusive means no clear call, values can overlap the other calls; inactive means mostly above about 0.92. The list shows a part of the results.

Test: chemical genetic growth profiling, strain panel (AID 1159580);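 further: tested at 20 µM; growth read once vehicle control cultures reached saturation at 30 °C; 1 = growth at the plate median or of vehicle wells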
Details: S. cerevisiae deletion strains, growth OD

Measured: normalized growth

CC1=C(C(=O)O)N2C(=O)[C@@H](NC(=O)[C@@H](N)c3ccc(O)cc3)[C@H]2SC1
inactive: locus YAL013W, strain DEP1, stronger effect = lower value 0.993 | locus YAL021C, strain ccr4, stronger effect = lower value 1.02 | locus YAL026C, strain drs2, stronger effect = lower value 1.04 | locus YAL030W, strain snc1, stronger effect = lower value 1.03 | locus YBL061C, strain skt5, stronger effect = lower value 1.03 | locus YBR009C, strain hhf1, stronger effect = lower value 1.03 | locus YBR021W, strain FUR4, stronger effect = lower value 1.01 | locus YBR023C, strain chs3, stronger effect = lower value 1.06 | locus YBR171W, strain sec66, stronger effect = lower value 1.03 | locus YBR229C, strain ROT2, stronger effect = lower value 0.958 | locus YBR231C, strain swc5, stronger effect = lower value 1.04 | locus YBR279W, strain paf1, stronger effect = lower value 1.02 | locus YCL011C, strain gbp2, stronger effect = lower value 1.01 | locus YCL016C, strain dcc1, stronger effect = lower value 1.03 | locus YCL029C, strain bik1, stronger effect = lower value 0.984 | locus YCL061C, strain MRC1, stronger effect = lower value 1.04 | locus YCL069W, strain vba3, stronger effect = lower value 1.03 | locus YCR088W, strain abp1, stronger effect = lower value 1.02 | locus YDL005C, strain med2, stronger effect = lower value 1.03 | locus YDL035C, strain GPR1, stronger effect = lower value 0.956 | locus YDL040C, strain nat1, stronger effect = lower value 1.02 | locus YDL074C, strain BRE1, stronger effect = lower value 1.01 | locus YDL101C, strain DUN1, stronger effect = lower value 0.99 | locus YDL185W, strain tfp1, stronger effect = lower value 0.953 | locus YDL192W, strain arf1, stronger effect = lower value 0.971 | locus YDR001C, strain nth1, stronger effect = lower value 1.04 | locus YDR069C, strain doa4, stronger effect = lower value 1.05 | locus YDR101C, strain arx1, stronger effect = lower value 0.965 | locus YDR137W, strain rgp1, stronger effect = lower value 1.03 | locus YDR150W, strain NUM1, stronger effect = lower value 0.985 | locus YDR159W, strain sac3, stronger effect = lower value 1.04 | locus YDR162C, strain NBP2, stronger effect = lower value 0.967 | locus YDR195W, strain ref2 1 | locus YDR297W, strain sur2, stronger effect = lower value 1.03 | locus YDR318W, strain mcm21, stronger effect = lower value 0.994 | locus YDR334W, strain swr1, stronger effect = lower value 1.03 | locus YDR335W, strain msn5, stronger effect = lower value 1.02 | locus YDR388W, stronger effect = lower value 0.979 | locus YDR392W, strain spt3, stronger effect = lower value 1.05 | locus YDR502C, strain sam2, stronger effect = lower value 0.984 | locus YEL003W, strain gim4, stronger effect = lower value 1.03 | locus YEL037C, strain rad23, stronger effect = lower value 1.03 | locus YEL061C, strain CIN8 (second series), stronger effect = lower value 1.04 | locus YEL061C, strain CIN8, stronger effect = lower value 0.988 | locus YER015W, strain faa2, stronger effect = lower value 1.01 | locus YER016W, strain bim1, stronger effect = lower value 1.02 | locus YER110C, stronger effect = lower value 0.973 | locus YER111C, strain swi4, stronger effect = lower value 1.03 | locus YER155C, strain BEM2 (second series), stronger effect = lower value 1.07 | locus YER155C, strain BEM2, stronger effect = lower value 0.995 | locus YER167W, strain BCK2, stronger effect = lower value 0.995 | locus YFR010W, strain ubp6, stronger effect = lower value 1.06 | locus YGL078C, strain dbp3, stronger effect = lower value 1 | locus YGL086W, strain mad1, stronger effect = lower value 0.982 | locus YGL167C, strain pmr1, stronger effect = lower value 1.03 | locus YGL173C, strain kem1, stronger effect = lower value 1.04 | locus YGL227W, strain vid30, stronger effect = lower value 1.03 | locus YGL240W, strain doc1, stronger effect = lower value 1.03 | locus YGL248W, strain PDE1, stronger effect = lower value 1.01 | locus YGL253W, strain hxk2, stronger effect = lower value 1.02 | locus YGR135W, strain pre9, stronger effect = lower value 1.03 | locus YGR229C, strain SMI1, stronger effect = lower value 0.978 | locus YGR252W, strain gcn5, stronger effect = lower value 0.999 | locus YHR013C, strain ard1, stronger effect = lower value 1.06 | locus YHR027C, strain rpn1, stronger effect = lower value 1.02 | locus YHR030C, strain SLT2, stronger effect = lower value 0.986 and 0.97 | locus YHR079C, strain IRE1 (second series), stronger effect = lower value 0.985 | locus YHR079C, strain IRE1, stronger effect = lower value 0.99 | locus YHR094C, strain hxt1, stronger effect = lower value 0.983 | locus YHR129C, strain ARP1, stronger effect = lower value 0.987 | locus YHR142W, strain chs7, stronger effect = lower value 1.04 | locus YHR200W, strain rpn10, stronger effect = lower value 0.967 | locus YIL066C, strain RNR3, stronger effect = lower value 0.98 | locus YIL073C, strain SPO22, stronger effect = lower value 0.981 | locus YIL125W, strain kgd1, stronger effect = lower value 0.988 | locus YIR030C, strain dcg1, stronger effect = lower value 0.982 | locus YJL092W, strain hpr5, stronger effect = lower value 1.04 | locus YJL095W, strain BCK1 (second series), stronger effect = lower value 1.02 | locus YJL095W, strain BCK1, stronger effect = lower value 1.05 and 0.976 | locus YJL115W, strain asf1, stronger effect = lower value 1.04 | locus YJL129C, strain trk1, stronger effect = lower value 1.04 | locus YJL134W, strain LCB3, stronger effect = lower value 0.983 | locus YJL154C, strain vps35, stronger effect = lower value 1.01 | locus YJL164C, strain tpk1, stronger effect = lower value 1.03 | locus YJL166W, strain qcr8, stronger effect = lower value 1.03 | locus YJL168C, strain set2, stronger effect = lower value 0.982 | locus YJL187C, strain SWE1 (second series), stronger effect = lower value 1 | locus YJR043C, strain POL32, stronger effect = lower value 0.97 | locus YJR066W, strain TOR1, stronger effect = lower value 0.979 | locus YKL009W, strain mrt4, stronger effect = lower value 1.05 | locus YKL068W, stronger effect = lower value 0.978 | locus YKL085W, strain MDH1 (second series), stronger effect = lower value 0.991 | locus YKL085W, strain MDH1, stronger effect = lower value 0.991 | locus YKL160W, strain elf1, stronger effect = lower value 1.02 | locus YKR001C, strain vps1, stronger effect = lower value 0.993 | locus YKR026C, strain gcn3, stronger effect = lower value 0.999 | locus YKR091W, strain srl3, stronger effect = lower value 1.03 | locus YLL001W, strain dnm1, stronger effect = lower value 1.04 | locus YLL026W, stronger effect = lower value 1.03 | locus YLL041C, strain sdh2, stronger effect = lower value 1.03 | locus YLR027C, strain aat2, stronger effect = lower value 1.03 | locus YLR039C, strain RIC1, stronger effect = lower value 0.992 | locus YLR058C, strain SHM2, stronger effect = lower value 0.988 | locus YLR102C, strain apc9, stronger effect = lower value 0.985 | locus YLR113W, strain HOG1, stronger effect = lower value 0.932 | locus YLR221C, strain rsa3, stronger effect = lower value 1.04 | locus YLR258W, strain gsy2, stronger effect = lower value 1.02 | locus YLR262C, strain YPT6 (second series), stronger effect = lower value 1.07 | locus YLR262C, strain YPT6, stronger effect = lower value 0.941 | locus YLR268W, strain sec22, stronger effect = lower value 0.977 | locus YLR320W, strain mms22, stronger effect = lower value 1.03 | locus YLR330W, strain CHS5, stronger effect = lower value 0.988 | locus YLR342W, strain FKS1 (second series), stronger effect = lower value 0.979 | locus YLR342W, strain FKS1, stronger effect = lower value 1.03 | locus YLR357W, strain rsc2, stronger effect = lower value 1.04 | locus YLR370C, strain arc18, stronger effect = lower value 1.02 | locus YLR371W, strain rom2, stronger effect = lower value 0.968 | locus YLR384C, strain iki3, stronger effect = lower value 1.03 | locus YLR418C, strain cdc73, stronger effect = lower value 1.02 | locus YML016C, strain PPZ1, stronger effect = lower value 0.99 | locus YML032C, strain rad52, stronger effect = lower value 0.984 | locus YML120C, strain ndi1, stronger effect = lower value 1.03 | locus YML124C, strain tub3, stronger effect = lower value 0.981 | locus YMR058W, strain fet3, stronger effect = lower value 1 | locus YMR078C, strain ctf18, stronger effect = lower value 0.982 | locus YMR125W, strain sto1, stronger effect = lower value 1.04 | locus YMR129W, stronger effect = lower value 1.03 | locus YMR205C, strain PFK2, stronger effect = lower value 1.03 | locus YMR223W, strain ubp8, stronger effect = lower value 1.01 | locus YMR231W, strain pep5, stronger effect = lower value 1.02 | locus YMR263W, strain SAP30, stronger effect = lower value 0.996 | locus YMR307W, strain GAS1, stronger effect = lower value 0.967 | locus YNL067W, strain RPL9B, stronger effect = lower value 1 | locus YNL071W, strain lat1, stronger effect = lower value 1.02 | locus YNL128W, strain TEP1, stronger effect = lower value 0.983 | locus YNL183C, strain NPR1, stronger effect = lower value 0.929 | locus YNL209W, strain ssb2, stronger effect = lower value 1.01 | locus YNL233W, strain BNI4, stronger effect = lower value 1.02 | locus YNL248C, strain rpa49, stronger effect = lower value 1.04 | locus YNL250W, strain rad50, stronger effect = lower value 0.984 | locus YNL271C, strain bni1, stronger effect = lower value 0.984 | locus YNL298W, strain CLA4, stronger effect = lower value 0.981 | locus YNL307C, strain MCK1, stronger effect = lower value 0.983 | locus YNL322C, strain KRE1 (second series), stronger effect = lower value 1.03 | locus YNL322C, strain KRE1, stronger effect = lower value 0.998 | locus YNR049C, strain mso1, stronger effect = lower value 1.03 | locus YNR052C, strain pop2, stronger effect = lower value 0.982 | locus YOL006C, strain TOP1, stronger effect = lower value 1.1 | locus YOL012C, strain htz1 0.974 | locus YOL147C, strain pex11, stronger effect = lower value 0.994 | locus YOR001W, strain rrp6, stronger effect = lower value 1.06 | locus YOR061W, strain CKA2, stronger effect = lower value 0.968 | locus YOR069W, strain VPS5, stronger effect = lower value 0.987 | locus YOR070C, strain gyp1, stronger effect = lower value 1.02 | locus YOR080W, strain dia2, stronger effect = lower value 1.03 | locus YOR083W, strain WHI5, stronger effect = lower value 1.03 | locus YOR106W, strain vam3, stronger effect = lower value 1.03 | locus YOR136W, strain idh2, stronger effect = lower value 0.978 | locus YOR144C, strain elg1, stronger effect = lower value 0.981 | locus YOR184W, strain ser1, stronger effect = lower value 0.988 | locus YOR231W, strain MKK1, stronger effect = lower value 0.966 | locus YOR265W, strain rbl2, stronger effect = lower value 1.02 | locus YOR270C, strain vph1, stronger effect = lower value 1.04 | locus YOR290C, strain snf2, stronger effect = lower value 1.03 | locus YOR316C, strain cot1, stronger effect = lower value 0.957 | locus YPL051W, strain arl3, stronger effect = lower value 1.04 | locus YPL078C, strain atp4, stronger effect = lower value 1.05 | locus YPL106C, strain sse1, stronger effect = lower value 1.02 | locus YPL240C, strain hsp82, stronger effect = lower value 1.02 | locus YPL241C, strain CIN2, stronger effect = lower value 0.989 | locus YPL256C, strain CLN2, stronger effect = lower value 0.976 | locus YPR119W, strain clb2, stronger effect = lower value 0.972 | locus YPR141C, strain kar3, stronger effect = lower value 0.958 | locus YPR163C, strain tif3, stronger effect = lower value 0.981 | locus YPR167C, strain met16, stronger effect = lower value 0.989 | strain wtn01, stronger effect = lower value 0.987
